Experimental data as given in the supplement of paper PMC10849652.
Targets with a hit are over-represented here; the source holds about 7,900 in all. About 0.6% of all pairs of compound and target were hits. A number with no mark means an inactive call.

Experiments:
Assay in all cases: log2 fold change, soluble protein after heating vs DMSO (PISA); higher = thermal stabilisation; K562 cells, 10 uM, 30 min; active = over 0.2 and 3.5 SD of the protein, either way, in both replicates (recomputed)
[1] = compound: C1=CC=C(C=C1)[C@H](COC2=CC3=C(C=C2)NC(=O)N3)NC(=O)C4=CC=CN(C4=O)CC5=CC(=C(C=C5)F)F
Summary of the method: (§1)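 Aliquots of K562 cells (2×10^6 cells/mL) treated with 10 μM compound for 30 min were heated for 3 min over 48°C-58°C. After pooling and extraction in PBS with 0.5% NP-40 at 4°C, soluble protein from a 21,000xg, 90 min spin was quantified by TMTpro 16plex LC-MS/MS with channel sums equalised. Thermal stability is expressed against control samples, from duplicates, as a log2 fold change.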

[2] = compound: CC1=C(SC2=C1C(=N[C@H](C3=NN=C(N32)C)CC(=O)N)C4=CC=C(C=C4)Cl)C
Summary of the method: as §1

[3] = compound: CC1=C2C(=CC=C1)N=C(N(C2=O)C3=CC=CC=C3C)CN4C=NC5=C(N=CN=C54)N
Summary of the method: as §1

[4] = compound: Cc1sc2c(c1C)C(c1ccc(Cl)cc1)=N[C@@H](CC(=O)OC(C)(C)C)c1nnc(C)n1-2
Summary of the method: as §1

[5] = compound: c1ccc([C@@H]2C[C@H]2NC2CCNCC2)cc1
Summary of the method: as §1

Sequence of UniProt Q8WXD2 (Q8WXD2 whole entry, looked up): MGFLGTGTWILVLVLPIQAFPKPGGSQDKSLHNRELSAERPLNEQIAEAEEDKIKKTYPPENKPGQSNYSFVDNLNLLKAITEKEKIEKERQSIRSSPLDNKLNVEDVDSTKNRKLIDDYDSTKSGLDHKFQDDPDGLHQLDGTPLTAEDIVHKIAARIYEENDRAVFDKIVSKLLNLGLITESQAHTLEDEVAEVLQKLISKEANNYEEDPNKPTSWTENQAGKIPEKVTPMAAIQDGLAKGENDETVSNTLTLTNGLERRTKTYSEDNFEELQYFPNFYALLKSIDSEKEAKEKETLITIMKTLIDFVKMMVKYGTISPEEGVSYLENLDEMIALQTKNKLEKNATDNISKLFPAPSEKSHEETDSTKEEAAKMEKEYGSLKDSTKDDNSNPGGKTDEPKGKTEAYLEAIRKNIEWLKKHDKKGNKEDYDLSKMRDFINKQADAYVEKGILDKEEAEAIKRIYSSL
Sequence of UniProt Q04206 (Q04206 whole entry, looked up): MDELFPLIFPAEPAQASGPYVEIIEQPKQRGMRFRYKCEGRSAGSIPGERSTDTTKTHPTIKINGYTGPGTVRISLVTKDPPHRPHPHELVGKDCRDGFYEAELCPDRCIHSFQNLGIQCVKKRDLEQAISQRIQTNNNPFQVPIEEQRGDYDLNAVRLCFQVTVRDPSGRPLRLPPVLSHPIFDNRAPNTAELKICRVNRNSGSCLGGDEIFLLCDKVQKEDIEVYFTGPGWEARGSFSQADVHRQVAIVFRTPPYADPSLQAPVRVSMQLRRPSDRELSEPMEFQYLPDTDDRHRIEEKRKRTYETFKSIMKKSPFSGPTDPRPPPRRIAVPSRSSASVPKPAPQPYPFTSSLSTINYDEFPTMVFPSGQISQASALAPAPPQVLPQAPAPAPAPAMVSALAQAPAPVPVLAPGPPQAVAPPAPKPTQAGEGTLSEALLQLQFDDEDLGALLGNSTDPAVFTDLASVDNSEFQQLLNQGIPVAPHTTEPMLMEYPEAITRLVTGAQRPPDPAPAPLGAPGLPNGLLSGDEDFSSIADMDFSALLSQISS
Sequence of UniProt Q13464 (Q13464 whole entry, looked up): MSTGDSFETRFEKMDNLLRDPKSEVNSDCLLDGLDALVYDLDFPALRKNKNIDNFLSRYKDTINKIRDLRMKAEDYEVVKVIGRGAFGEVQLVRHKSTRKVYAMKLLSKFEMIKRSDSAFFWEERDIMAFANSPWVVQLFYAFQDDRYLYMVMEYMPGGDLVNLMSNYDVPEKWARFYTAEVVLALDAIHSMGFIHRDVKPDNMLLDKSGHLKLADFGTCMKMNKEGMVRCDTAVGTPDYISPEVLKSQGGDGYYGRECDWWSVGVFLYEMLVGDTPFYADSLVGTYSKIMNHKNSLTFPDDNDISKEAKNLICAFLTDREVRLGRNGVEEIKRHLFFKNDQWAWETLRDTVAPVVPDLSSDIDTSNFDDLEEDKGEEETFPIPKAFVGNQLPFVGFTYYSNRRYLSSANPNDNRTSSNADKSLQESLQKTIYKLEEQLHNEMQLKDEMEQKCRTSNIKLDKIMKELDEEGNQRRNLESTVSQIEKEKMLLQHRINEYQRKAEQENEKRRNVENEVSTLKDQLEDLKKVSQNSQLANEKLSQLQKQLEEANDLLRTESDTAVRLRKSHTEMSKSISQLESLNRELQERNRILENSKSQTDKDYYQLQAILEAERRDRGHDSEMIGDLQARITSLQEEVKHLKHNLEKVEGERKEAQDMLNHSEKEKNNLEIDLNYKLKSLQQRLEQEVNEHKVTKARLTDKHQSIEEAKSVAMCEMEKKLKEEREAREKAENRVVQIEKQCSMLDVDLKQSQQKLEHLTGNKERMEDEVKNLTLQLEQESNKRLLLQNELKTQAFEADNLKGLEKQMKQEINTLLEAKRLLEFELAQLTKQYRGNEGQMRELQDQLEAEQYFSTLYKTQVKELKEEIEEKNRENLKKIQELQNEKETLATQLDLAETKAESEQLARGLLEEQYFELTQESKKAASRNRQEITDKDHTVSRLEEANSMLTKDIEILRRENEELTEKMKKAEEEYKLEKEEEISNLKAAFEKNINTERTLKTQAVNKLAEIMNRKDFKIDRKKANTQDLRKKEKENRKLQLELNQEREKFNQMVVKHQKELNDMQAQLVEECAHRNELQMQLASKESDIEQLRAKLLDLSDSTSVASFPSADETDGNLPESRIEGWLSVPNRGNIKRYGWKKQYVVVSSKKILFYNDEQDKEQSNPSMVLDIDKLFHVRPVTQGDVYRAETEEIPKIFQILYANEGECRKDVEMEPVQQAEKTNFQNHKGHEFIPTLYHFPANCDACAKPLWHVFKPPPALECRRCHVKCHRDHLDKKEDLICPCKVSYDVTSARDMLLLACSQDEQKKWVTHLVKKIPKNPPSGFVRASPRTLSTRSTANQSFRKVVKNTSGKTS
Sequence of UniProt Q13530 (Q13530 whole entry, looked up): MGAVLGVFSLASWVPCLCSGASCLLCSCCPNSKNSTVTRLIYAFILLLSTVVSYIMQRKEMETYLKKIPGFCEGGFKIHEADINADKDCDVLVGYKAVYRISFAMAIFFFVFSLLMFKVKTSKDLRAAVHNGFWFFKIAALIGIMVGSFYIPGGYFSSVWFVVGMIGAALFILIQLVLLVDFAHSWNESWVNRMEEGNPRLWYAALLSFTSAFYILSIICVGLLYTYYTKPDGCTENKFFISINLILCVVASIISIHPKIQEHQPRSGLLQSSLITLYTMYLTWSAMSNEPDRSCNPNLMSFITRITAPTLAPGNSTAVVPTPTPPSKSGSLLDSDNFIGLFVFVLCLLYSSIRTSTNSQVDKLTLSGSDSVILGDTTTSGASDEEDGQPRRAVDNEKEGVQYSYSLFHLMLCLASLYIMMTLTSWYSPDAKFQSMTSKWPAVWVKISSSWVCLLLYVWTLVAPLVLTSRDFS
Sequence of UniProt Q9NW64 (Q9NW64 whole entry, looked up): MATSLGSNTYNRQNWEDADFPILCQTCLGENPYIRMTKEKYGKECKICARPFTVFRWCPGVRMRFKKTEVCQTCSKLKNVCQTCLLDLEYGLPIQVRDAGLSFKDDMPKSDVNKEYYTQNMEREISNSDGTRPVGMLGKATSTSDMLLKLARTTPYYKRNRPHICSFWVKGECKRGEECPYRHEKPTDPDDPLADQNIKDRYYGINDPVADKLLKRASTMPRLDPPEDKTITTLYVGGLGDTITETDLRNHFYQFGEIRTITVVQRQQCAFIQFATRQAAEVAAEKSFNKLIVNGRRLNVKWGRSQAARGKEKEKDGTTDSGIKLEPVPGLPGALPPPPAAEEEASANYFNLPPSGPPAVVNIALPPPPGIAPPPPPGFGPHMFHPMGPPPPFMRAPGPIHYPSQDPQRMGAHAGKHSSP
Sequence of UniProt Q8NBJ9 (Q8NBJ9 whole entry, looked up): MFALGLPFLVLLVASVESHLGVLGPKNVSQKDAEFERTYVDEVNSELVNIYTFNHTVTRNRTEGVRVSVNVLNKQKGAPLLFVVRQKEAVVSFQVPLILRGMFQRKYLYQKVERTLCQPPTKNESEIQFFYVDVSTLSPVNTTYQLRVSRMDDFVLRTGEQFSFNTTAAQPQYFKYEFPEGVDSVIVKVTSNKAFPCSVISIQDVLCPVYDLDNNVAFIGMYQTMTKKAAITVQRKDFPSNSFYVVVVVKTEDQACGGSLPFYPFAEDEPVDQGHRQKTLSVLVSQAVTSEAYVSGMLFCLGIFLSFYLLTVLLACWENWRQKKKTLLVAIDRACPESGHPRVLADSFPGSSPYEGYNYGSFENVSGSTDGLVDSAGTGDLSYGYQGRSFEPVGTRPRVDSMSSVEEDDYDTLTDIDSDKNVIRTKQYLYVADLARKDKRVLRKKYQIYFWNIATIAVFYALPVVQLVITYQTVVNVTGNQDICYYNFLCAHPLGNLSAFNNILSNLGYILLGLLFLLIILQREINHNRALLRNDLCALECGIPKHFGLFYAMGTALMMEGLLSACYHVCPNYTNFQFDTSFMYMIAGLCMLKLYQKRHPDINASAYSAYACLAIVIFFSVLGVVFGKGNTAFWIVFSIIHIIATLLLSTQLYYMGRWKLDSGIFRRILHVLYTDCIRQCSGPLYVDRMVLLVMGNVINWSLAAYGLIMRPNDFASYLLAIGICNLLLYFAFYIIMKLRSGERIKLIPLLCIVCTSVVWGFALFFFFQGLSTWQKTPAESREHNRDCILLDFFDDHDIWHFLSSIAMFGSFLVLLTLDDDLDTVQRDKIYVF
Sequence of UniProt Q9BY42 (Q9BY42 whole entry, looked up): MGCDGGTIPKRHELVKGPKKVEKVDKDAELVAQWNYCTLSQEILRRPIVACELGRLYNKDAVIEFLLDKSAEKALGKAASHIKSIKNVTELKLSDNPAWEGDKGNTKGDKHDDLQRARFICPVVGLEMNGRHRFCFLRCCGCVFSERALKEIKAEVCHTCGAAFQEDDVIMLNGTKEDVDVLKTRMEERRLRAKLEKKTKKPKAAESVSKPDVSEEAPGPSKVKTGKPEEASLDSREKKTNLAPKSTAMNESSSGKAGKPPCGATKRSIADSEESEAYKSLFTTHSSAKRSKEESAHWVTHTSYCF
Sequence of UniProt P61586 (P61586 whole entry, looked up): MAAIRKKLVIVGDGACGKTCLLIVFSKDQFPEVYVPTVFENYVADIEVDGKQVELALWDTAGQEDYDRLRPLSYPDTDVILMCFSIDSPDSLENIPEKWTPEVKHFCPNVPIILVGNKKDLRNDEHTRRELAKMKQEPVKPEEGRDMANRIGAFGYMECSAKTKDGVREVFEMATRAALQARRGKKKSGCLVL
Sequence of UniProt Q8TD22 (Q8TD22 whole entry, looked up): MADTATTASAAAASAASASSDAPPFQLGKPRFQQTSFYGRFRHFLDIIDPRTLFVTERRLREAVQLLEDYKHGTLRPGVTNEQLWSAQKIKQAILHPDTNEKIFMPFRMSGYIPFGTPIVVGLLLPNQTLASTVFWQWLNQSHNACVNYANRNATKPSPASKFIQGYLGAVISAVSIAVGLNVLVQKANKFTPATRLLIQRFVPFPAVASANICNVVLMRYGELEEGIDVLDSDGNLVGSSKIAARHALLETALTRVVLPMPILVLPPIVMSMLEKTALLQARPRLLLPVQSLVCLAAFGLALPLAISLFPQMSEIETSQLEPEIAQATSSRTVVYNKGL

Row | Target | log2 fold change [1] | log2 fold change [2] | log2 fold change [3] | log2 fold change [4] | log2 fold change [5]
1 | RAB3IL1 (UniProt E9PK89) | 0.05 | 0.259 | -0.107 | 0.15 | -0.136
2 | SESN2 (UniProt P58004) | -0.03 | -0.031 | 0.067 | 0.066 | -0.028
3 | SCO2 (UniProt O43819) | -0.03 | -0.108 | -0.041 | -0.098 | 0.023
4 | RPS18 (UniProt P62269) | 0.088 | -0.125 | -0.04 | 0.099 | 0.004
5 | SERINC3 (UniProt Q13530) | -0.062 | 0.045 | 0.071 | -0.062 | 0.133
6 | SCG3 (UniProt Q8WXD2) | 0.131 | 0.034 | 0.09 | 0 | 0.051
7 | RCOR3 isoform 3 (UniProt Q9P2K3) | -0.139 | 0.087 | 0.111 | -0.06 | 1.27 (active)
8 | RPS14 (UniProt P62263) | 0.041 | -0.162 | -0.238 | 0.078 | -0.036
9 | SFXN5 (UniProt Q8TD22) | -0.079 | 0.024 | -0.11 | 0.007 | -0.061
10 | SAFB2 (UniProt K7EQU4) | -0.338 | – | – | – | –
11 | RBM22 (UniProt Q9NW64) | 0.033 | -0.022 | -0.013 | 0.027 | 0.049
12 | RBM12 (UniProt Q9NTZ6) | -0.039 | 0.023 | 0.077 | -0.064 | -0.006
13 | SH3GL1 (UniProt Q99961) | -0.073 | 0 | 0.118 | 0.002 | -0.049
14 | SEPTIN5 (UniProt Q99719) | -0.021 | 0.069 | 0.014 | -0.045 | -0.016
15 | RNF167 (UniProt Q9H6Y7) | -0.025 | -0.011 | 0.002 | -0.017 | 0.001
16 | SEC23A (UniProt Q15436) | 0.006 | 0.052 | 0.078 | 0.027 | 0.075
17 | RBIS (UniProt Q8N0T1) | 0.035 | -0.034 | -0.02 | 0.101 | 0
18 | SCPEP1 (UniProt Q9HB40) | 0.006 | -0.006 | -0.001 | 0.007 | -0.007
19 | RBM27 (UniProt Q9P2N5) | -0.015 | 0.005 | 0.049 | 0.029 | -0.01
20 | RNPEP (UniProt Q9H4A4) | -0.043 | 0.05 | 0.047 | -0.015 | -0.021
21 | RELA (UniProt Q04206) | -0.013 | 0.056 | 0.03 | 0.031 | 0.008
22 | RARS2 (UniProt Q5T160) | 0.021 | 0.046 | 0.044 | -0.026 | -0.007
23 | RPL31 (UniProt P62899) | 0.106 | -0.241 | -0.22 | 0.202 | 0
24 | SAAL1 (UniProt Q96ER3) | -0.054 | 0.03 | 0.046 | 0.109 | -0.043
25 | RPA1 (UniProt P27694) | -0.032 | 0.025 | 0.087 | -0.047 | 0.011
26 | RMC1 (UniProt Q96DM3) | -0.009 | 0.064 | 0.1 | 0.019 | 0.063
27 | RPP25L (UniProt Q8N5L8) | 0.032 | -0.018 | 0.026 | 0.143 | 0.033

Row | Target | log2 fold change [1] | log2 fold change [2] | log2 fold change [3] | log2 fold change [4] | log2 fold change [5]
28 | RAPGEF4 (UniProt Q8WZA2) | -0.038 | 0.152 | 0.268 | -0.028 | -0.176
29 | RNASET2 (UniProt O00584) | 0.037 | -0.038 | 0.063 | -0.013 | 0.012
30 | ROCK2 (UniProt O75116) | -0.026 | 0.003 | 0.085 | 0.024 | -0.01
31 | SCAMP2 (UniProt H3BUB6) | 0.03 | -0.017 | 0.308 | 0.15 | 0.135
32 | RETREG3 (UniProt Q86VR2) | 0.076 | 0.085 | 0.007 | -0.046 | -0.037
33 | SETD3 (UniProt Q86TU7) | -0.017 | 0.018 | 0.061 | 0.021 | -0.005
34 | ROCK1 (UniProt Q13464) | -0.017 | 0.027 | 0.032 | -0.018 | -0.015
35 | RFC3 (UniProt P40938) | -0.005 | 0.028 | 0.029 | -0.019 | -0.074
36 | RUFY1 (UniProt Q96T51) | -0.006 | -0.029 | 0.041 | 0.002 | -0.028
37 | SLC1A5 (UniProt Q15758) | -0.003 | 0.035 | -0.026 | 0.013 | 0.022
38 | RHOA (UniProt P61586) | 0.01 | -0.058 | -0.095 | -0.041 | 0.021
39 | SKP1 (UniProt P63208) | -0.035 | -0.008 | 0 | -0.036 | -0.017
40 | RPS20 isoform 2 (UniProt P60866) | -0.002 | -0.114 | -0.051 | 0.059 | 0
41 | RANBP2 (UniProt P49792) | -0.094 | 0 | 0.114 | -0.085 | -0.089
42 | SGPL1 (UniProt O95470) | 0.041 | -0.014 | 0.005 | 0.049 | -0.004
43 | RAB33B (UniProt Q9H082) | 0.003 | -0.028 | 0.116 | -0.016 | 0.069
44 | RIC8A isoform 3 (UniProt Q9NPQ8) | -0.033 | 0.02 | 0.015 | -0.041 | -0.094
45 | SASH1 (UniProt O94885) | -0.044 | 0.092 | 0.037 | -0.045 | -0.161
46 | RTF2 (UniProt Q9BY42) | 0.054 | -0.009 | 0.068 | -0.038 | 0.045
47 | SLC18B1 (UniProt Q6NT16) | 0.015 | 0.028 | 0.061 | 0.009 | -0.039
48 | RAB8B (UniProt Q92930) | 0.004 | -0.006 | -0.222 | 0.033 | -0.062
49 | SCCPDH (UniProt Q8NBX0) | -0.047 | 0.087 | 0.002 | -0.003 | -0.059
50 | RPS5 (UniProt P46782) | 0.049 | -0.144 | -0.214 | 0.082 | 0.001
51 | SIDT2 isoform 2 (UniProt Q8NBJ9) | -0.005 | -0.005 | 0.018 | -0.115 | 0.088
52 | SEC23IP (UniProt Q9Y6Y8) | -0.037 | 0.001 | 0.063 | 0.031 | -0.037
53 | RABGGTA (UniProt Q92696) | -0.105 | 0.084 | 0.035 | 0.014 | -0.024
54 | RPS6KA2 isoform 2 (UniProt Q15349) | -0.016 | 0.045 | 0.087 | -0.015 | -0.02
